Molecules are shown by their SMILES. Inconclusive results are not listed. A number with no mark means an inactive call. The source made the active and inactive calls. Calls come from the whole dose curve.
% is set by controls: 0 for no effect and ±100 for the full control effect.

This assay can be described thus: qHTS assay to identify small molecule antagonists of the estrogen receptor alpha (ER-alpha) signaling pathway using the BG1 cell line (AID 743080).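 Note: BG1 cells stimulated with 17beta-estradiol alongside compound; nearly all actives have a fitted effect of over 25% in size.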 The settings on record: BG1Luc4E2 ERE-luciferase antagonist mode, luminescence; series mostly up to 70.3 µM; activity change, negative = inhibition: at the top concentration. An excerpt:
National Center for Advancing Translational Sciences [NCATS]
NIH Chemical Genomics Center [NCGC]
U.S. Environmental Protection Agency [EPA]
National Institutes of Environmental Health Sciences [NIEHS]
National Toxicology Program [NTP]
U.S. Food and Drug Administration [FDA]
Estrogen receptor (ER), a nuclear hormone receptor, plays an important role in development, metabolic homeostasis and reproduction. Endocrine disrupting chemicals (EDCs) and their interactions with steroid hormone receptors like ER causes disruption of normal endocrine function. Therefore, it is important to understand the effect of environmental chemicals on the ER signaling pathway. To identify ER antagonists, BG1-Luc-4E2 cell line (provided by Dr. Michael Denison from University of California) has been used to screen the Tox21 10K compound library. BG1Luc4E2 cell line endogenously expresses full-length ER-alpha and is stably transfected with a plasmid containing four estrogen responsive elements (ERE) upstream of a luciferase reporter gene.
Tox21 Assay Protocol Summary:
BG1-Luc-4E2 cells were cultured in phenol red free assay medium containing 10% charcoal stripped FBS for 5 days before the assay was performed. The cells were dispensed at 4,000 cells/4 uL of assay medium per well into white wall/solid-bottom 1536-well plates using a Multidrop Combi (ThermoFisher Scientific, Waltham, MA) dispenser. The assay plates were incubated at a 37C and 5% CO2 for 24 h, and then 23 nL of compounds dissolved in DMSO, positive controls or DMSO only was transferred to the assay plate using a Pintool station (Kalypsys, San Diego, CA), followed by addition of 1 uL of 17beta-estradiol in assay medium using a Flying Reagent Dispenser (Aurora Discovery, San Diego, CA). After the plates were incubated at 37 C and 5% CO2 for 21.5 h, 1 uL of CellTiter-Fluor reagent (Promega, Madison, WI) of measuring cytotoxicity was added using Flying Reagent Dispenser (FRD) to each well. The assay plates were incubated at 37 C and 5% CO2 for additional 30 min and the fluorescence intensity was quantified by a ViewLux plate reader (PerkinElmer, Shelton, CT). For measuring luciferase reporter gene activity, 4 uL of ONE-Glo reagent (Promega) was added to each plate using an FRD and luminescence was quantified by a ViewLux plate reader after 30 min incubation at room temperature.
For `OCc1ccccc1`, the compound was called inactive.
With `O=C(O)Cn1c(=O)n(Cc2ccc(Br)cc2F)c(=O)c2ccc(Cl)cc21`, the “activity change, negative = inhibition” value was -9.51%.
As for `CCCCCCCCCCCCCCCCO`, the call was inactive.
Turning to `CC1(C)S[C@@H]2[C@H](NC(=O)COc3ccccc3)C(=O)N2[C@H]1C(=O)O`, the compound was classed as inactive.
Turning to `CC(C)c1cccc(C(C)C)c1`, the compound was called inactive.
Take `CC(C)CC(C)O` (stereo not given): the compound was classed as inactive.
Consider `CCCCCCC=O`, for which the compound was classed as inactive.
On the same count and under the same terms, then `CC(C)=CCl`, with “inactive”.
Regarding `COc1ccc([N+](=O)[O-])cc1N`, the compound was called inactive.
For the compound `CCNC(=S)NCC`, the result was inactive.
Same read-out and setting: then `CC(=O)CCC=C(C)C`, with “inactive”; and `CCc1ccccc1CC`, with “inactive”; and `CC1(C)NC(=O)NC1=O`, with “inactive”.
On the same count and under the same terms, the result for `CNC(=O)Oc1ccc2c(c1)[C@]1(C)CCN(C)[C@@H]1N2C` reads “inactive”; that for `O=C(OCC1CCC2OC2C1)C1CCC2OC2C1` (stereo not given), “inactive”.
Still for that read-out and setting: then `CCOCC(=O)O`, with “inactive”; and `CNC(=S)N(C)C`, with “inactive”; and `CC(C)(C)c1cc(Cc2cc(C(C)(C)C)c(O)c(C(C)(C)C)c2)cc(C(C)(C)C)c1O`, with “inactive”.
As for `COCCCN`, the compound was classed as inactive.
In the case of `Nc1ccc(Cl)c(N)c1`, the result was inactive.
On the same count and under the same terms, then `O=C(O)c1cc2ccccc2cc1O`, with “inactive”; and `CC(=O)OCc1ccco1`, with “inactive”.
Turning to `O=C(O)c1ccc(S(=O)(=O)N(Cl)Cl)cc1`, the “activity change, negative = inhibition” value was -0.166%.
On to `Cc1ccc(C(C)C)c(O)c1`, for which the result was inactive.
On the same count and under the same terms, the result for `C=C(C)C(=O)OCC(C)C` reads “inactive”.
The same measure, in the same setting: the result for `CCCCCCCCCCO` reads “inactive”; that for `O=c1[nH]cnc2[nH]ncc12`, “inactive”.
As for `CC(C)OP(=O)(CP(=O)(OC(C)C)OC(C)C)OC(C)C`, the “activity change, negative = inhibition” value is 5.12%.
Regarding `CCCCCC(=O)O`, the result was inactive.
Consider `CN(C)c1ccc(O)c2c1C[C@H]1C[C@H]3[C@H](N(C)C)C(=O)C(C(N)=O)=C(O)[C@@]3(O)C(=O)C1=C2O`, for which the call was inactive.
As for `O=[N+]([O-])c1ccc2nc[nH]c2c1`, the outcome was inactive.
Still for that read-out and setting: the result for `CSc1ccc(Cl)cc1` reads “inactive”; that for `CC(=O)CC(C)(C)O`, “inactive”.
On to `CC(=O)Oc1ccc(C)cc1`, for which the “activity change, negative = inhibition” value was 3.53%.
Consider `O=C(O)c1ccccc1C(=O)O`, for which the compound was called inactive.
For `CCNc1cccc(C)c1`, the compound was classed as inactive.
Same read-out and setting: then `CCCCCCCO`, with “inactive”; and `CC(CCl)OP(=O)(OC(C)CCl)OC(C)CCl` (stereo not given), with “inactive”; and `OC1C(O)C(O)C(O)C(O)C1O` (stereo not given), with “inactive”.
Same read-out and setting: then `Nc1nc(N)nc(-c2ccccc2)n1`, with “inactive”.

Source of the values: PubChem BioAssay (Tox21).
